Many of the other results were omitted from the sample, so hits are more common in it than they were.
RE007 growth inh: less growth of the S. pombe RE007 Vpr strain | S. pombe RE007 Vpr strain, BacTiter-Glo ATP luminescence, 24 h | Potency, µM (doses to about 92.2 µM), for the others: at the top dose activity change, negative = less growth, most hits filed as inhibitors | 0.21% of 360,000 active; active = well fitted falling curve with a large enough effect; inconclusive = small, poorly fitted or top-dose-only effect; inactive = no such curve, though single readings can be large or run the other way; also: potency is read from the fitted curve at half-maximal effect; % is scaled to controls: 0 for no effect and ±100 for the full control effect; nearly all actives have a fitted effect of over 50% in size
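Fission yeast strain RE007, carrying one chromosomally integrated HIV-1 vpr copy, was seeded at OD 0.01 in PMG+AL medium with 23 nL pinned compound. After 24 h at 30 °C and 99% humidity, viability was read by BacTiter-Glo luminescence.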
TbPYK inhibitor: inhibitors of Trypanosoma brucei pyruvate kinase; 0.12% of 410,000 active; Q57TT1; Potency, µM (top dose mostly 76.8 µM), inactives show at the top dose activity, negative = inhibition, actives largely listed as inhibitors; TbPYK enzyme, Kinase-Glo Plus ATP luminescence, 45 min; also: potency is read from the fitted curve at half-maximal effect; % is scaled to controls: 0 for no effect and ±100 for the full control effect; nearly all actives have a fitted effect of over 50% in size
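Luminescence from Kinase-Glo Plus, added after a 45-minute room-temperature reaction, served as the end-point read-out. The enzyme and substrate were preincubated with compound before ADP (130 uM final) initiated turnover. Concentration-effect curves came from normalized qHTS data.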
LmPK inhibitor: blocks Leishmania mexicana pyruvate kinase activity | purified LmPK, Kinase-Glo ATP luminescence, 1 h | Potency, µM (highest dose often 57.5 µM), for inactives: at the highest dose activity change, negative = inhibition, actives largely listed as inhibitors | 0.37% of 290,000 active | AID 1721; also: potency is read from the fitted curve at half-maximal effect; % is scaled to controls: 0 for no effect and ±100 for the full control effect
Target sequence (Q27686 whole entry, looked up): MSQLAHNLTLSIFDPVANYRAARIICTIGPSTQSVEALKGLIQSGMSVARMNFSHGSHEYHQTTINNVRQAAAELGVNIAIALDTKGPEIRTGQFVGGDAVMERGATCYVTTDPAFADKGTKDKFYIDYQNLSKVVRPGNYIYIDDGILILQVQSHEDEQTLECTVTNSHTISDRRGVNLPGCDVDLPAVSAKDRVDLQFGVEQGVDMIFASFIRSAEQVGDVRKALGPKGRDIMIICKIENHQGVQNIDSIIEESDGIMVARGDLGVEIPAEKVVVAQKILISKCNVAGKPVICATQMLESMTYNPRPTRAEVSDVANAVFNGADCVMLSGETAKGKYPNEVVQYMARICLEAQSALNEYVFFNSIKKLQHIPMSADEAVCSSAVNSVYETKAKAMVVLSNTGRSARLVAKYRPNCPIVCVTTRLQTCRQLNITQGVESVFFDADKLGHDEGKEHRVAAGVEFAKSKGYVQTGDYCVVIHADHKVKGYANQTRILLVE
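Purified LmPK (0.1 nM) with 0.5 mM PEP and 0.1 mM ADP in imidazole buffer pH 7.2 with MgCl2/KCl, 1 h at room temperature. ATP formed was read by luciferase luminescence and normalized to no-enzyme and uninhibited controls.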
Shiga toxin inh: inhibitors of Shiga toxin in Vero cells. 9.2% of 290,000 active. Vero cells, Shiga toxin protein synthesis inhibition reporter. AID 2315. inhibition, % at 38.7 µM; in the data active = inhibition mostly above about 28%, no sharp cut-off; inactive = mostly below about 43%; also: 0% is about no effect
CHX counter: counter-screen for Shiga toxin inhibitors: cycloheximide protein synthesis inhibition; AID 2314; 12% of 300,000 active; max response, %; cell reporter, cycloheximide protein synthesis inhibition counterscreen; in the data active = max response mostly above about 13%, no sharp cut-off; inactive = mostly below about 14%; also: read at 38.3 µM for the half of the compounds with a filed dose; 0% is about no effect
Giardia FBPA inh: blocks Giardia fructose-bisphosphate aldolase activity; A8B2U2; purified Giardia FBPA; Potency, µM (highest dose often 59.6 µM), for inactives: top-dose activity, negative = inhibition, usual class: inhibitors; 0.71% of 290,000 active; AID 2451; also: potency is read from the fitted curve at half-maximal effect; % is scaled to controls: 0 for no effect and ±100 for the full control effect; nearly all actives have a fitted effect of over 55% in size
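Giardia FBPA (40 nM reagent) was preincubated 10 min at RT with compound (up to 57.5 uM final), then substrate plus GAPDH/TPI/NAD/arsenate coupling system with diaphorase/resazurin was added; resorufin fluorescence (525/598 nm) was read after 20 min.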
* = called active by the depositor; i = inactive; ? = inconclusive; / = no result given; [ ] = another dose, or the depositor's remark. Unless noted, calls follow the shape of the dose curve; as a rule, active = well fitted curve in the direction sought with a large enough effect; inconclusive = small, poorly fitted or top-dose-only effect, or another doubt; inactive = no such curve, though single readings can be large; an effect the other way counts as inactive or inconclusive.

SMILES	RE007 growth inh	TbPYK inhibitor	LmPK inhibitor	Shiga toxin inh	CHX counter	Giardia FBPA inh
Cn1ccnc1SCC(=O)N1CCc2ccccc21	1%	2%	-13%	79*	31*	/
CCOC(=O)OCC1OC(c2ccccc2)C=CC1Oc1ccc(F)cc1C (configuration not stated)	/	/	/	/	/	-2%[12.9 µM]
Cc1ccc(C2CC(=O)Oc3ccc(C(C)(C)C)cc32)cc1 (configuration not stated)	/	/	/	i	6	5%[89.2 µM]
CCOC(=O)c1cc(-c2csc(COc3ccc(Cl)cc3)n2)on1	6%	-8%	0%	-8	-2	8%
C/C(=N/NC(=O)c1ccccc1)C1=C(O)CC(C)(C)CC1=O	9%	2%	8%	-12	-1	0%
Cc1cc(NS(=O)(=O)c2ccc(NC(=O)COc3ccccc3Br)cc2)no1	/	-1%	/	/	/	/
S=C(N/N=C/c1ccc2c(c1)OCO2)NC1CC2CCC1C2 (configuration not stated)	2%	1%	1%	63*	35*	-4%
O=C(Oc1cccc2cccnc12)c1ccc2c(c1)OCCO2	?	0%	-1%	84*	70*	-29%
Cc1cc(C(=O)NCc2cccs2)ccc1[N+](=O)[O-]	1%	4%	-5%	7	14*	1%
CC(NC(=O)C1CCN(S(=O)(=O)N2CCCCCC2)CC1)c1ccccc1 (configuration not stated)	-3%	1%	1%	-7	17*	7%
Cc1ccc2nc3c(cc(S(=O)(=O)c4ccccc4)c(=N)n3Cc3ccco3)c(=O)n2c1	-17%	1%	-1%	39*	33*	-3%
COc1ccc(-c2noc(-c3ccc(N4CCN(c5ccc(OC)cc5)CC4)c([N+](=O)[O-])c3)n2)cc1	/	-2%	/	/	/	/
COc1cccc(CN2CC(C(=O)NCCOc3ccccc3F)CCC2=O)c1 (configuration not stated)	3%	21%	0%	1	8	2%
COc1ccc(/C=N/NC(=O)c2ccoc2C)cc1O	-5%	-8%	?	57*	58*	1%
CC1=NN(S(=O)(=O)c2ccc(Cl)cc2Cl)C(=O)c2ccccc2O1	20%	-4%	3%	2	12*	-5%
O=C(O)c1ccc(-n2cc(C(=O)c3ccccc3O)cn2)cc1	-1%	4%	2%	30	29*	4%
Cc1ccc(OC(=O)c2cc(-c3ccc4c(c3)OCCO4)on2)cc1C	/	-6%	/	/	/	/
COc1ccc(/C=C/C(=O)c2ccc[nH]2)c(OC)c1OC	-7%	7%	1%	100*	26*	2%
O=C(OCc1nnc(-c2ccc(Cl)cc2)o1)C12CC3CC(CC(O)(C3)C1)C2	7%	5%	2%	118*	39*	1%
CC1(C)CO[C@H](CC(=O)O)CN1	/	/	/	/	/	8%
O=C(Nc1ccc2c(c1)OCO2)c1cccc(S(=O)(=O)N2CCOCC2)c1	4%	2%	/	/	/	/
O=[N+]([O-])C(Br)(CO)CO	/	10µM*	/	/	/	/
CCN(CC)S(=O)(=O)c1ccc(N2CCN(C)CC2)c(NC(=O)Nc2ccc(C)cc2)c1	-2%	3%	0%	2	17*	-7%
Cn1c(=O)c2nc(SCC(=O)Nc3cc(Cl)cc(Cl)c3)n(C)c2n(C)c1=O	/	7%	/	/	/	/
O=C(Nc1cccc2cccnc12)c1cccc2ccccc12	0%	-2%	0%	-1	-1	0%
SMILES	RE007 growth inh	TbPYK inhibitor	LmPK inhibitor	Shiga toxin inh	CHX counter	Giardia FBPA inh
O=C(N/N=C/c1ccc(O)cc1)c1cc[n+](Cc2ccccc2)cc1	-3%	5%	6%	-11	-3	7%
Cc1nc(-c2ccccc2Cl)sc1C(=O)/C=C/N(C)C	-4%	1%	0%	64	24*	-1%
COc1ccc(C2CC2/C(=N/O)c2ccccn2)cc1 (configuration not stated)	-5%	0%	2%	108*	21*	?
NC(=Nc1ccc(Cl)cc1)c1ccccc1	3%	-6%	2%	40	26*	7%
COc1ccc(-n2ncc3c2CC(C)(C)CC3NC(=O)c2ccoc2C)cc1 (configuration not stated)	10%	3%	-17%	15	17*	/
Cc1[nH]cnc1CSCc1ccc(Cl)cc1	-10%	4%	3%	73*	23*	-9%
Cc1c2ccccc2c(CSC(=N)N)c2ccccc12	/	/	/	/	/	-14%
Cc1ccc(NC(=O)/C=C/c2ccc3c(c2)OCO3)cc1S(=O)(=O)N1CCOCC1	24%	5%	4%	3	13*	-3%
COc1ccc(C)cc1NS(=O)(=O)c1cc(Br)cc2c1N(C(C)=O)C(C)C2 (configuration not stated)	/	-5%	/	/	/	/
c1ccc2cc(Sc3ncnc4c3oc3ccccc34)ccc2c1	19%	0%	8%	-6	-4	1%
Cc1ccccc1C(=O)NC(=S)Nc1cccc(NC(=O)C(C)C)c1	25%	-1%	2%	42	27*	-4%
COc1cccc(CNC(=O)CCC2CCCN(C(=O)c3cc(C4CC4)[nH]n3)C2)c1 (configuration not stated)	-4%	-2%	3%	34*	17*	-3%
COc1ccc(/C=C/C(=O)c2ccc[nH]2)cc1OC	-11%	4%	0%	51	30*	0%
Oc1ccc(-c2csc(Nc3ccccn3)n2)cc1O	9%	-8%	?	100*	43*	-17%
O=C(COC(=O)c1ccccc1F)c1ccc(-n2nncc2-c2ccco2)cc1	-4%	-8%	14%	40	21*	2%
CCn1nc(-c2ccccc2)c(-c2ccccc2)c(C(=O)OCCOC)c1=O	/	2%	/	/	/	/
COCCNC(=S)N1CCN(c2nc(-c3ccc(F)cc3)cs2)CC1	1%	-8%	-3%	19	12*	-13%
CN(CC(=O)NCc1ccccc1Cl)S(=O)(=O)c1cccs1	-10%	-3%	0%	30	15*	6%
COc1ccc2cc(CCNC(=O)c3ccc4c(c3)OCO4)c(=O)[nH]c2c1	-3%	2%	10%	-3	-1	13%
CSc1ncccc1C(=O)OCC(=O)Nc1ccc2c(c1)CCC2	4%	2%	/	/	/	/
C/C(=N\Nc1cccc2cccnc12)c1ccc(N)cc1	?	1%	0%	119*	36*	-25%
O=C(NC1CCCCCC1)C(=O)NC1CCCC1	4%	-2%	0%	25	8	1%
Cc1cc(C)n2nc(-c3ccccc3)cc2n1	-30%	0%	-19%	77*	57*	-8%
CS(=O)(=O)c1ccccc1C(=O)Nc1ccc(-c2nc3ccccc3[nH]2)cc1	1%	0%	1%	42*	19*	1%
COc1ccc(NC(=O)/C(Cl)=C(/Cl)S(=O)(=O)Cc2ccccc2)cn1	?	-4%	-2%	101*	46*	-1%
N#CCC(=N)N1CCN(c2ccccc2)CC1	9%	1%	-1%	53*	13	-1%

Screening results deposited in PubChem by National Center for Advancing Translational Sciences (NCATS).
